High-throughput results (PubChem)
In the library only some 2.3% were active in any assay of this set; here they are far more common.
SENP6 block: SENP6 protease inhibition; Recombinant SENP6 catalytic domain, aminoluciferin luminescence; Q9GZR1; actives 1.8% (n = 330,000); inhibition, % at 10 µM; AID 2599;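 active means inhibition above about 50% at the single tested dose, limit read from the data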
Target sequence (Q9GZR1 628-1112 limits assumed): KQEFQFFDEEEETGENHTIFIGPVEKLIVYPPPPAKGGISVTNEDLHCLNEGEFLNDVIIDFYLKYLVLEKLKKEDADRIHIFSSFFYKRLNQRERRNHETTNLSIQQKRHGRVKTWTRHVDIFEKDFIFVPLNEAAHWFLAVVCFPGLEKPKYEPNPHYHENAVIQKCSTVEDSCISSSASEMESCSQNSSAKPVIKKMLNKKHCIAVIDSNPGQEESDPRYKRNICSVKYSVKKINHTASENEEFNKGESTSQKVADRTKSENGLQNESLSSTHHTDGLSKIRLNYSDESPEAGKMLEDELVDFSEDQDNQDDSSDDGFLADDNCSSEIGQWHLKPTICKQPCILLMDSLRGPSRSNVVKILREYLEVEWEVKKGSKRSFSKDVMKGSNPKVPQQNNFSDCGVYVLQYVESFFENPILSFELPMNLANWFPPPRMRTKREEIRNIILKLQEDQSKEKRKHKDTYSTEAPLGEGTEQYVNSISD
SENP8 block-1: inhibitors of human SENP8 protease. Q96LD8. recombinant SENP8, Nedd8 substrate fluorescence. inhibition, % at 20 µM. actives 0.64% (n = 360,000). AID 602440; in the data active means inhibition mostly above about 40%, no sharp cut-off; inactive means mostly below about 27%
SENP7 inh: blocks the human protease SENP7 | inhibition, % at 5 µM | recombinant SENP7, Z-RLRGG-aminoluciferin luminescence, 40 min | AID 434973 | Q9BQF6 | actives 1.5% (n = 330,000);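 active means inhibition above about 50% at the single test dose, limit read from the data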
HSP90 refold inh: inhibitors of HSP90 luciferase refolding in rabbit reticulocyte lysate. actives 0.91% (n = 290,000). AID 1789. inhibition, % at 5.6 µM. luciferase refolding luminescence, 3 h;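 active means inhibition above the screen-wide mean plus 3 SD, computed separately per campaign, cut at about 16% in these data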;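 further: inhibitors lower the luminescence because luciferase stays unfolded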
SENP8 block-2: inhibitors of human SENP8 protease; Q96LD8; purified SENP8, Z-RLRGG-aminoluciferin cleavage, luminescence; inhibition, % at 10 µM; actives 1.2% (n = 330,000); in the data active means inhibition above about 50%
LGR2 inh: inhibitors of bursicon-induced Drosophila LGR2 receptor cAMP signaling; actives 0.35% (n = 380,000); inhibition, % at 9.99 µM; HEK293 LGR2, CRE-luciferase, bursicon-stimulated, 4 h; AID 720647;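 active means drop in luminescence signal, shown as inhibition above about 50% in the replicate tests, limit read from the data, passing the limit was not always enough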;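 further: agonist challenge used bursicon conditioned medium at about half maximal strength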
Of the large screens only hits and unclear results are named; the others gave an inactive call.

CCCNC(=O)N1[C@H](CO)[C@H](c2ccccc2)[C@H]1CNC(C)=O	none (no result: SENP6 block, SENP8 block-1, SENP7 inh, HSP90 refold inh, SENP8 block-2)
C#CC(=O)N(c1ccc(OC)c(OC)c1)C(C(=O)NC1CCCC1)c1cccs1 (stereo not drawn)	LGR2 inh 101.3
COc1cccc(-c2cnc3c(c2)C(=O)N([C@H](C)CO)C[C@H](C)[C@H](CN(C)C(=O)CN(C)C)O3)c1	none (no result: SENP6 block, SENP8 block-1, SENP7 inh, HSP90 refold inh, SENP8 block-2)
NNC(=O)c1cccc(COc2cccc(Br)c2)c1	none
O=C(NNC(=S)NC(=O)c1ccc(F)cc1)c1cccnc1	none
N#Cc1cc2c(nc1SCC(=O)Nc1nccs1)CCCCC2	HSP90 refold inh 19.7
CCCc1ccc(C(=O)NNC(=O)c2ccc(Br)cc2)cc1	none
Cc1ccc(/C=C2/CNC/C(=C/c3ccc(C)cc3)C2=O)cc1	LGR2 inh 55.1 (no result: SENP6 block, SENP7 inh, HSP90 refold inh, SENP8 block-2)
COc1cc(/C=N/NC(=O)CCc2ccccc2)ccc1O	none (no result: LGR2 inh)
C[C@@H]1CN([C@@H](C)CO)C(=O)c2cc(NS(=O)(=O)c3cccs3)ccc2O[C@H]1CN(C)C(=O)Nc1ccc(F)cc1	none (no result: SENP6 block, SENP8 block-1, SENP7 inh, HSP90 refold inh, SENP8 block-2)
CCCN1C=CC(=C/C=C(\C#N)C(=O)OCC)C=C1	none (no result: SENP8 block-1, LGR2 inh)
N#C/C(=C(/O)c1ccc(F)cc1)c1nc2ccccc2s1	SENP6 block 87.2, SENP7 inh 50.9, SENP8 block-2 81.8
CN(C)CC(=O)Nc1ccc2c(c1)[C@H]1C[C@H](CC(=O)NCc3ccccc3F)O[C@H](CO)[C@H]1O2	none (no result: SENP6 block, SENP8 block-1, SENP7 inh, HSP90 refold inh, SENP8 block-2)
CN=c1sc2c(n1C)C(=O)c1ccccc1C2=O	SENP8 block-1 73.2 (no result: SENP6 block, SENP7 inh, HSP90 refold inh, SENP8 block-2)
CCOc1ccc(S(=O)(=O)Nc2cc(SCC(=O)O)c(O)c3ccccc23)cc1	SENP8 block-1 45.5 (no result: SENP6 block, SENP7 inh, SENP8 block-2)
Clc1c(CSc2nc3ccccc3o2)nc2ccccn12	SENP6 block 52.3
CN(C)c1ccc(C=C2SC(=S)N(Cc3ccco3)C2=O)cc1	SENP8 block-1 48.2 (no result: SENP6 block, SENP7 inh, HSP90 refold inh, SENP8 block-2)
COc1ccccc1C(=O)N1C[C@H]2[C@@H](c3ccccc31)[C@H](CO)N2Cc1ccc(F)cc1	none (no result: SENP6 block, SENP8 block-1, SENP7 inh, HSP90 refold inh, SENP8 block-2)
Cc1c(Cl)cccc1-c1ccc(/C=N/n2cnnc2)o1	none (no result: LGR2 inh)
COC(=O)c1cc(=O)n(Cc2ccc(OC)c(OC)c2)c(=Nc2ccc(F)cc2)s1	LGR2 inh 61.6
CC(C)c1ccc(OCc2cccc(C(=O)N/N=C/c3cccnc3)c2)cc1	none (no result: SENP6 block, SENP7 inh, SENP8 block-2)
Oc1csc(Cc2nc(-c3ccc4ccccc4c3)cs2)n1	SENP7 inh 65.7 (no result: LGR2 inh)
CCN(CC)c1nc(Oc2ccc(C(=O)OC)cc2)nc(N2CCOCC2)n1	none
Cc1ccc(SCn2nnc3ccccc3c2=O)c(C)c1	none
CCOC(=O)c1nn(-c2ccccc2)c(=O)c2c(N)scc12	SENP8 block-1 54.6 (no result: LGR2 inh)
CCN(CC)CC(=O)Nc1nc(-c2ccc(Cl)cc2)cs1	none (no result: LGR2 inh)
CCOc1ccc(S(=O)(=O)Nc2ccc(C(=O)N/N=C/c3c(C)nn(-c4ccccc4)c3N3CCCC3)cc2)cc1	none
O=C([C@H]1[C@H](CO)[C@H]2Cn3c(cccc3=O)[C@H]2N1CC1CCCC1)N1CCc2ccccc2C1	none (no result: SENP6 block, SENP8 block-1, SENP7 inh, HSP90 refold inh, SENP8 block-2)
CC(=O)N(c1ccccc1C)C1CCCC1	none
CC(=O)[C@@H]1[C@@H]2C(=O)N(C3CCCCC3)C(=O)[C@@H]2C2c3ccccc3C=CN21 (stereo partly drawn)	SENP6 block 54.9 (no result: SENP8 block-1, LGR2 inh)
CN1CCC(N(C)C(=O)/C=C/c2cn(-c3ccccc3)nc2-c2cccs2)CC1	LGR2 inh 78
CCCCCCC(=O)Nc1nc(C)c(-c2csc(Nc3cc(Cl)ccc3C)n2)s1	none
O=C(C=Cc1ccccc1)Nc1ccccc1	none (no result: SENP6 block, SENP7 inh, HSP90 refold inh, SENP8 block-2)
CC(=O)[C@H]1[C@@H]2C(=O)N(c3cccc(Cl)c3)C(=O)[C@@H]2[C@H]2c3ccccc3C=CN21	SENP6 block 52.8 (no result: LGR2 inh)
O=C1/C(=C\c2ccc([N+](=O)[O-])cc2)CCc2ccccc21	SENP6 block 82.4, SENP7 inh 86.9, SENP8 block-2 90.8
